Cardio protect: myocardial damage modulation in H9c2 cells; H9c2 cardiomyocytes, H2O2 injury protection, ATPLite, 2 h; protection from H2O2 cell death, % at 20 µM; actives 0.63% (n = 360,000); AID 588492;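 active means compounds giving at least 50% protection of heart cells from peroxide-induced death in the single-dose screen, raw or plate-pattern-corrected value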;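 further: 0% = DMSO wells with peroxide and 100% = DMSO wells without peroxide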
FAS-TE inh: FAS thioesterase (human) inhibition | actives 0.67% (n = 360,000) | recombinant FAS-TE, OMFH fluorogenic substrate, fluorescence endpoint | inhibition, % at 15 µM;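 active means compounds whose normalised, plate-corrected inhibition of enzyme fluorescence in the single-dose primary screen is 50% or more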;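 further: 0% = DMSO with enzyme and 100% = substrate without enzyme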
PfG6PD inh: PfG6PD (Plasmodium falciparum) enzyme inhibition; PfGluPho enzyme, NADPH resazurin-diaphorase fluorescence; inhibition, % at 20 µM; actives 0.78% (n = 350,000); AID 504690;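 active means inhibition reaching at least a set limit at 20 µM in the primary screen, cut at about 59% in these data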;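 further: 0% = DMSO wells with substrate and 100% = DMSO wells lacking glucose-6-phosphate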
CRFBP-R2 block: antagonists of CRF-binding protein/CRF-R2 receptor complex. inhibition, % at 11.8 µM. actives 0.59% (n = 350,000). HEK293 CRF-R2/CRF-BP, CRF-induced calcium fluorescence. AID 588475;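 active means inhibition of the ligand-induced calcium signal above about 50% at the single tested concentration, limit read from the data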
CRFR2-BP ag: agonists of human CRF-binding protein/CRF-R2 receptor complex | HEK293 CRF-R2/CRF-BP, calcium dye fluorescence (FLIPR); percent of saturating CRF peptide response | activation, % at 13.2 µM | actives 0.46% (n = 350,000) | AID 588473;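 active means activation of at least 50%, plus an integration ratio under a set limit after plate pattern correction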;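 further: plate controls were neutral control wells without compound for no effect and CRF at EC100 for full effect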
aDG glyco act: alpha-DG glycosylation activation; actives 0.22% (n = 360,000); Pro5-aDG cells, alpha-DG glycosylation AlphaScreen (IIH6); 0% Pro5, 100% B10-LARGE cell signal; activation, % at 10 µM; AID 624168;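 active means activation of at least 8% versus controls, or a plate z-score of at least 8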;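 further: Pro5 are CHO cells carrying HIG-tagged alpha-DG that lacks glycosylation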
Numbers without * were called inactive. Compounds with a hit are over-represented: about 3.2% of the library has one in this group of screens.

What do the screens show for `COc1cc(-c2cc(NC(C)=O)c3ncc(-c4ccc(F)cc4)n3c2)cc(OC)c1OC`?
Cardio protect: 54*; FAS-TE inh: 10; aDG glyco act: 0

What do the screens show for `CN1CC=C2C(C#N)=C(N)C(C#N)(C#N)[C@H](c3cccs3)[C@H]2C1`?
Cardio protect: 5; FAS-TE inh: -28; PfG6PD inh: 2; CRFBP-R2 block: -67; CRFR2-BP ag: 53*; aDG glyco act: 0

What do the screens show for `Oc1c(Br)cc(Br)cc1C=NCc1ccccc1`?
Cardio protect: 76*; FAS-TE inh: 2; PfG6PD inh: 16; CRFBP-R2 block: -4; CRFR2-BP ag: 15; aDG glyco act: 0

What do the screens show for `O=C(O)CCNc1nc(-c2ccccc2)c2cc(Br)ccc2n1`?
Cardio protect: -1; FAS-TE inh: -2; PfG6PD inh: -19; CRFBP-R2 block: -25; CRFR2-BP ag: 96*; aDG glyco act: 0

Results for COc1ccc(OC)c(/C=C/c2ccc3cccc(O)c3n2)c1 ?
Cardio protect: 61*; FAS-TE inh: 12; aDG glyco act: 0

How did Cc1ccccc1S(=O)(=O)NC(=O)C1(C)CCN1C(=O)C1(c2ccccc2)CC1 (stereo unspecified) do in these assays?
Cardio protect: -2; FAS-TE inh: -12; aDG glyco act: 0

Results for CC1CC(C)CN(CCCNC(=O)CN2C(=O)CSc3ccc(S(=O)(=O)N4CCCCC4)cc32)C1 (stereo unspecified) ?
Cardio protect: 2; FAS-TE inh: -4; PfG6PD inh: 1; CRFBP-R2 block: -3; CRFR2-BP ag: 2; aDG glyco act: 0

How did Cc1ccc(Cl)cc1N(CC(=O)N1CCOCC1)S(C)(=O)=O do in these assays?
Cardio protect: 1; FAS-TE inh: -6; PfG6PD inh: 6; CRFBP-R2 block: 74*; CRFR2-BP ag: 1; aDG glyco act: 0

Results for COc1ccc(OCc2csc(N)n2)cc1 ?
Cardio protect: -10; FAS-TE inh: -1; PfG6PD inh: -9; CRFBP-R2 block: -9; CRFR2-BP ag: 1; aDG glyco act: 0

How did COc1ccc(C(=O)c2sc3nc(C)cc(-c4cccs4)c3c2N)cc1OC do in these assays?
Cardio protect: 17; FAS-TE inh: -22; PfG6PD inh: 3; CRFBP-R2 block: -132; CRFR2-BP ag: 108*; aDG glyco act: 1

What do the screens show for `Cn1c(C(=O)NCc2cccs2)cc2c(=O)n(C)c3ccccc3c21`?
Cardio protect: 68*; FAS-TE inh: -1; PfG6PD inh: 2; CRFBP-R2 block: 8; CRFR2-BP ag: 1; aDG glyco act: 0

Results for COc1ccc(C(=O)NCC2(c3ccc(OC)c(OC)c3)CCCC2)cc1OC ?
Cardio protect: -1; FAS-TE inh: -7; PfG6PD inh: -10; CRFBP-R2 block: 28; CRFR2-BP ag: 1; aDG glyco act: 0

How did COCCNC(=S)NNC(=O)c1cc(C2CC2)nc2ccccc12 do in these assays?
Cardio protect: 4; FAS-TE inh: -2; PfG6PD inh: -3; CRFBP-R2 block: 19; CRFR2-BP ag: 0; aDG glyco act: 0

Results for COCCNC(=O)CN(Cc1ccc(F)cc1)C(=O)CCC(=O)Nc1nccs1 ?
Cardio protect: 5; FAS-TE inh: -1; PfG6PD inh: -16; CRFBP-R2 block: 4; CRFR2-BP ag: 0; aDG glyco act: 0

How did COc1ccc(C2=NOC(C(=O)N(C)Cc3ccccc3)C2)cc1 (stereo unspecified) do in these assays?
Cardio protect: -2; FAS-TE inh: -4; PfG6PD inh: 10; CRFBP-R2 block: 23; CRFR2-BP ag: -1; aDG glyco act: 0

Results for O=C(COC(=O)c1cc(=O)[nH]c2ccccc12)Nc1ccccc1F ?
Cardio protect: 4; FAS-TE inh: -5; PfG6PD inh: 6; CRFBP-R2 block: -5; CRFR2-BP ag: -1; aDG glyco act: -1

Results for C[C@H](CO)N1C[C@H](C)[C@@H](CN(C)C(=O)NC2CCCCC2)Oc2c(NS(=O)(=O)c3cn(C)cn3)cccc2C1=O ?
Cardio protect: -1; FAS-TE inh: 2; PfG6PD inh: 10; CRFBP-R2 block: -5; CRFR2-BP ag: -1; aDG glyco act: 0

What do the screens show for `O=C(O)C1C2C=CC(C2)C1C(=O)NCCc1cccc(Cl)c1` (stereo unspecified)?
Cardio protect: 3; FAS-TE inh: -2; PfG6PD inh: -15; CRFBP-R2 block: 50*; CRFR2-BP ag: 1; aDG glyco act: 0

Results for COc1ccc(Cc2c(-c3ccccc3)nc3c4ccccc4ccn23)c(C)c1 ?
Cardio protect: -4; FAS-TE inh: 8; aDG glyco act: 0

What do the screens show for `Cc1ccc(C(C)C)cc1OCCn1cncn1`?
Cardio protect: 4; FAS-TE inh: -4; PfG6PD inh: -6; CRFBP-R2 block: 23; CRFR2-BP ag: -3; aDG glyco act: 0

Results for O=C(Nc1cccc2c1CCCC2)c1cc(C2CCCCN2C(=O)OCCF)on1 (stereo unspecified) ?
Cardio protect: -2; FAS-TE inh: 13; aDG glyco act: 0

What do the screens show for `COc1ccc(-c2cc(NC=O)c3ncc(-c4ccc(C(C)=O)cc4)n3c2)cn1`?
Cardio protect: 64*; FAS-TE inh: 0; aDG glyco act: 0

Results for COc1cc(C(=O)Nc2ccc3nc4n(c(=O)c3c2)CCCCC4)cc(OC)c1OC ?
Cardio protect: 8; FAS-TE inh: -2; PfG6PD inh: 6; CRFBP-R2 block: 10; CRFR2-BP ag: -1; aDG glyco act: 0

What do the screens show for `CCOc1cc(C=O)ccc1OCc1cc(=O)n2cc(C)ccc2n1`?
Cardio protect: 25; FAS-TE inh: -2; PfG6PD inh: 2; CRFBP-R2 block: 1; CRFR2-BP ag: 0; aDG glyco act: 0

What do the screens show for `Cc1noc(/C=C/c2ccc(-c3ccccc3Cl)o2)c1[N+](=O)[O-]`?
Cardio protect: -6; FAS-TE inh: -144; PfG6PD inh: 9; CRFBP-R2 block: -170; CRFR2-BP ag: 205*; aDG glyco act: 0

Results for CC(C)(C)C(=O)Nc1sc2c(c1C#N)CCN(Cc1ccccc1)C2 ?
Cardio protect: -7; FAS-TE inh: -18; PfG6PD inh: -5; CRFBP-R2 block: -146; CRFR2-BP ag: 162*; aDG glyco act: 0

Results for O=C(Cn1[nH]c(=O)c2ccccc2c1=O)OCC(=O)c1ccc(F)cc1 ?
Cardio protect: 31; FAS-TE inh: -4; PfG6PD inh: -1; CRFBP-R2 block: 13; CRFR2-BP ag: -4; aDG glyco act: 0
